Screening results: PubChem BioAssay, National Center for Advancing Translational Sciences (NCATS)
Tb PYK inh = blocks Trypanosoma brucei pyruvate kinase; Q57TT1; AID 624173; Potency, µM (titrated, usually from 76.8 µM), for inactives: at the highest dose activity, negative = inhibition, actives largely listed as inhibitors; 0.12% of 410,000 active; TbPYK enzyme, Kinase-Glo Plus ATP luminescence, 45 min; also: potency is read from the fitted curve at half-maximal effect; % is scaled to controls: 0 for no effect and ±100 for the full control effect; nearly all actives have a fitted effect of over 50% in size
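Luminescent Kinase-Glo Plus end-point after 45 min room-temperature reaction of T. brucei pyruvate kinase started with 130 uM ADP (final). Buffer TEA 50 mM pH 7.2 with KCl, MgCl2, BSA, Tween-20; titration-based qHTS with fitted concentration-effect curves.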
Giardia FBPA inh = blocks Giardia fructose-bisphosphate aldolase activity | A8B2U2 | purified Giardia FBPA | Potency, µM (top dose mostly 59.6 µM), without a hit: at the top dose activity, negative = inhibition, hits mostly inhibitors | 0.71% of 290,000 active | AID 2451; also: potency is read from the fitted curve at half-maximal effect; % is scaled to controls: 0 for no effect and ±100 for the full control effect; nearly all actives have a fitted effect of over 55% in size
Target sequence (A8B2U2 whole entry, looked up): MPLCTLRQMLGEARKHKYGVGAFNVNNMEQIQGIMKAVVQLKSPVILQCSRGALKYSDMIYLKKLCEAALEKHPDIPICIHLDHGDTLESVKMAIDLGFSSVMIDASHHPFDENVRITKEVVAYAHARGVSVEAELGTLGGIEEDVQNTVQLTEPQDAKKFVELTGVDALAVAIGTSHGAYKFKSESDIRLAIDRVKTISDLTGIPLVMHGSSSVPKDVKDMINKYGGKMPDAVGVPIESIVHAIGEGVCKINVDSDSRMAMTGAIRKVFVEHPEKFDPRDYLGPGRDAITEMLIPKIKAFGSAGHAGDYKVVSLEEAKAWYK
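Giardia FBPA (40 nM reagent) was preincubated 10 min at RT with compound (up to 57.5 uM final), then substrate plus GAPDH/TPI/NAD/arsenate coupling system with diaphorase/resazurin was added; resorufin fluorescence (525/598 nm) was read after 20 min.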
Cycloheximide cs = affects cycloheximide protein synthesis inhibition readout, counter-screen | cell reporter, cycloheximide protein synthesis inhibition counterscreen | max response, % | 12% of 300,000 active | AID 2314; in the data active = max response mostly above about 13%, no sharp cut-off; inactive = mostly below about 14%; also: read at 38.3 µM for the half of the compounds with a filed dose; 0% is about no effect
Shiga toxin inh = Shiga toxin inhibition | AID 2315 | inhibition, % at 38.7 µM | Vero cells, Shiga toxin protein synthesis inhibition reporter | 9.2% of 290,000 active; in the data active = inhibition mostly above about 28%, no sharp cut-off; inactive = mostly below about 43%; also: 0% is about no effect
LmPK inh = LmPK (Leishmania mexicana) enzyme inhibition; Q27686; purified LmPK, Kinase-Glo ATP luminescence, 1 h; Potency, µM (series often up to 57.5 µM), for inactives: at the highest dose activity change, negative = inhibition, hits mostly inhibitors; 0.37% of 290,000 active; AID 1721; also: potency is read from the fitted curve at half-maximal effect; % is scaled to controls: 0 for no effect and ±100 for the full control effect
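ATP generated from ADP (0.1 mM) and PEP (0.5 mM) by 0.1 nM LmPK over 1 h at room temperature (pH 7.2 imidazole buffer) was detected by coupled luciferase luminescence. Values were normalized to uninhibited and no-enzyme wells.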
RE007 growth inh = less growth of the S. pombe RE007 Vpr strain; 0.21% of 360,000 active; S. pombe RE007 Vpr strain, BacTiter-Glo ATP luminescence, 24 h; Potency, µM (highest dose often 92.2 µM), inactives show at the top dose activity change, negative = less growth, usual class: inhibitors; AID 651644; active = well fitted falling curve with a large enough effect; inconclusive = small, poorly fitted or top-dose-only effect; inactive = no such curve, though single readings can be large or run the other way; also: potency is read from the fitted curve at half-maximal effect; % is scaled to controls: 0 for no effect and ±100 for the full control effect; nearly all actives have a fitted effect of over 50% in size
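Fission yeast strain RE007, carrying one chromosomally integrated HIV-1 vpr copy, was seeded at OD 0.01 in PMG+AL medium with 23 nL pinned compound. After 24 h at 30 °C and 99% humidity, viability was read by BacTiter-Glo luminescence.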
The depositor's hits bear a star; u = inconclusive; x = no result given; [ ] = remark or other dose. Shown is part of a subset that was picked to be rich in hits. Unless noted, calls follow the shape of the dose curve; as a rule, active = well fitted curve in the direction sought with a large enough effect; inconclusive = small, poorly fitted or top-dose-only effect, or another doubt; inactive = no such curve, though single readings can be large; an effect the other way counts as inactive or inconclusive.

SMILES	Tb PYK inh	Giardia FBPA inh	Cycloheximide cs	Shiga toxin inh	LmPK inh	RE007 growth inh
Cc1ccccc1-c1nnc(Cc2ccccc2)o1	0%	-1%[12.9 µM]	41*	138*	-8%	-18%
O=C(NCC(=O)N1CCCC1)c1cccs1	-4%	1%	17*	26*	-4%	3%
Oc1ccc(-c2cn3ccccc3n2)cc1O	u	-7%	3	-4	u	x
O=C(C[n+]1cc(-c2ccccc2)n2c1CCC2)N1c2ccccc2Sc2ccccc21	1%	0%	9	13	7%	8%
O=c1c2ccccc2sn1-c1nccs1	5.6µM*	u	2	2	0%	0%
CCOc1ccc(CCNC(=O)c2sc3nc4n(c(=O)c3c2C)CCCC4)cc1	-5%	x	x	x	x	x
COc1cc(NS(=O)(=O)c2cc3c(cc2C)N(C)CCO3)cc(OC)c1OC	-4%	x	x	x	x	x
COc1ccc(Cl)cc1NC(=O)Cn1c(=O)n(CCC(=O)NCc2ccc3c(c2)OCO3)c(=O)c2ccccc21	-5%	x	x	x	x	x
c1ccc(C2=NC(c3ccccc3)CC2)cc1 (centres undefined)	-15%	x	x	x	x	-26%
COc1cccc(-c2cc(C(=O)Nc3cccnc3Cl)no2)c1	3%	-1%	10	10	-3%	-16%
Cc1nc2ccc(NC(=O)c3ccc(Cl)s3)cc2s1	1%	0%	15	77*	8%	-2%
Cc1cc(C)n2nc(/C(C#N)=C/c3ccccn3)c(C#N)c2n1	-1%	-9%	25*	27	7%	-11%
COc1ccccc1-c1cncnc1Nc1ccccc1	x	-1%	x	x	x	x
COc1ccc([N+](=O)[O-])c(S(=O)(=O)c2ccccc2)n1	5%	-12%	9	-3	1%	u
S=C(NCc1ccc2c(c1)OCO2)Nc1ccc(-c2nc3ccccc3[nH]2)cc1	-12%	-4%	32*	62*	0%	-13%
CNC(=O)[C@H]1O[C@@H](n2cnc3c(N)ncnc32)[C@H](O)[C@H]1O	x	-2%	x	x	x	x
Cc1cccc(C(=O)Oc2ccc(/C=N/O)cc2)c1	3%	-4%	48*	45*	-10%	4%
O=C(/C=C/c1ccccc1)Nc1cccnc1	-3%	-4%	28*	33*	-13%	-18%
S=c1[nH]nc(Cc2cccs2)n1-c1ccccc1	8.9µM*	x	1	-12	u	4%
c1ccc(CSCc2cn3ccccc3n2)cc1	6%	0%	47*	112*	-15%	-2%
COc1ccc(N2CCN(CCCNC(=O)c3sc4ncccc4c3-n3cccc3)CC2)cc1	0%	x	x	x	x	x
CCN1CCN(/C=N/c2nc(C)cs2)CC1	-4%	-1%	33*	76*	-1%	-16%
Brc1ccc(-c2ccc(/C=N/Nc3nc4ccccc4[nH]3)o2)cc1	-5%	18%	49*	78*	-9%	u
COc1ccc(C2=NOC(C(=O)NCc3ccccc3)C2)cc1 (centres undefined)	-1%	0%	5	34*	-3%	8%
Cc1cccc(NC(=O)N2CC(=O)Nc3sc4c(c3C2c2ccccc2)CCCC4)c1C (centres undefined)	-2%	x	x	x	x	x
SMILES	Tb PYK inh	Giardia FBPA inh	Cycloheximide cs	Shiga toxin inh	LmPK inh	RE007 growth inh
COc1ccc(C(=O)Nc2ccnn2C2CCN(C(=O)C3CCOC3)CC2)cc1 (centres undefined)	2%	-1%	25*	53*	0%	6%
O=C(COc1ccc2ccccc2c1)NC1=NCCS1	6%	-3%	43*	107*	-1%	-16%
NS(=O)(=O)c1ccc(NC(=O)NC2CCCCC2)cc1	-15%	1%	9	6	8%	-21%
Cc1ccc(C2=CC(c3cccs3)n3nnnc3N2)cc1 (centres undefined)	-16%	0%[12.9 µM]	47*	81	1%	2%
O=c1oc2ccccc2cc1-c1nc(-c2ccccc2)no1	4%	6%	36*	107*	-12%	-8%
Cc1ccc2oc(C(=O)Nc3nonc3C)c(C)c2c1	1%	23%	28*	67*	5%	0%
Cn1c(-c2ccccc2)n[nH]c1=S	u	-15%	0	-5	-1%	-14%
